Screening data deposited in PubChem BioAssay by National Center for Advancing Translational Sciences (NCATS).
D2 ag-1 – activates the human D2 dopamine receptor. P14416. DiscoveRx PathHunter D2 beta-arrestin, luminescence, 90 min; 100% = 57 uM dopamine signal. activation, % (test concentration not listed). hit rate 0.084% among 360,000. AID 624465; in the data active = activation above about 40%; inconclusive = between about 15% and that limit
Target sequence (P14416 whole entry, looked up): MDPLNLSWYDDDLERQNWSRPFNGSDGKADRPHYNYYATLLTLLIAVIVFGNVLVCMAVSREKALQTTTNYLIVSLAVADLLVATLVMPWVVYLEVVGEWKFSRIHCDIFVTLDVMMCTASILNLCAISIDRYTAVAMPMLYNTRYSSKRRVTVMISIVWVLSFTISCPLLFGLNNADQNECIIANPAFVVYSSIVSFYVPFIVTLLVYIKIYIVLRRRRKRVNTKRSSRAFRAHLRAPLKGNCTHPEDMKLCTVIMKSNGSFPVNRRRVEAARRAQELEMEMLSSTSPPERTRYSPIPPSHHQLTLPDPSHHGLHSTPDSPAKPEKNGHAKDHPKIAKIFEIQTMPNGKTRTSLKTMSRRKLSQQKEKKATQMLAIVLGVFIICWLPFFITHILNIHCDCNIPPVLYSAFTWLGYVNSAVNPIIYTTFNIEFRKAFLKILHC
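Agonist mode: compounds alone added to overnight-plated D2 PathHunter cells for 90 min at 37 C, with 57 uM final dopamine (EC100) defining full response. Beta-arrestin recruitment detected by chemiluminescent reagent, read after 1 h at ambient temperature.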
D2 ag-2 – activates the human D2 dopamine receptor. hit rate 0.53% among 340,000. HEK293 T-REx D2 cells, calcium flux agonist mode. activation, % at 2 µM. P14416;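 active = activation over 3 SD above normal in the single-dose calcium agonist read, cut at about 30% in these data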
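Agonism scored from kinetic calcium signal (1 read/sec, 180 s) following compound pin transfer, after a 10 s baseline. Cells: HEK293 Trex line expressing inducible D2 receptor coupled to calcium, dye-loaded after overnight culture at 30 C.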
D2 PAM-1 – positive allosteric modulators of human D2 dopamine receptor. hit rate 0.34% among 340,000. potentiation, % at 10 µM. AID 485347. HEK293 T-REx D2, calcium flux, EC20 dopamine potentiation;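 active = potentiation over 3 SD above the plate norm, cut at about 30% in these data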
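Primary screen. Calcium kinetics in induced HEK293 T-REx D2 cells: compound pre-addition 180 s, EC20 dopamine, 180 s more.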
D2 PAM-2 – positive allosteric modulators of human D2 dopamine receptor. hit rate 0.23% among 360,000. DiscoveRx D2 beta-arrestin cells, luminescence, 90 min; 100% = 57 uM dopamine signal. P14416. potentiation, % (no concentration beside the values); in the data active = potentiation above about 50%; inconclusive = mostly about 30% to 49%
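PathHunter D2 cells, attached overnight at 37 deg C, received compound in DMSO plus dopamine at EC20 (50 nM final) for 90 min at 37 deg C. Beta-arrestin recruitment was read as luminescence after 1 h with detection reagent at ambient temperature.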
D2 antagonist – antagonists of human D2 dopamine receptor | HEK293 TREx D2 cells, calcium flux, dopamine EC80 | inhibition, % at 10 µM | hit rate 2% among 340,000; in the data active = inhibition above about 30%; inactive = below that, where a call was filed
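Calcium flux kinetic readout in an inducible HEK293 TREx D2 line plated overnight at 30 C. After 180 s compound exposure, an EC80 dopamine challenge follows with another 180 s kinetic read to detect antagonism.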
Hits are given with their value; – = inactive; ? = inconclusive; · = no result given; ! = not confirmed by another sample. Rows were chosen to be rich in hits. Some 2.4% of all compounds tested hit in one or more screens of this group.

SMILES	D2 ag-1	D2 ag-2	D2 PAM-1	D2 PAM-2	D2 antagonist
O=C(NCCS(=O)(=O)N1CCN(c2ccc(F)cc2)CC1)C1CC(=O)N(c2ccccc2)C1 (configuration not stated)	–	–	–	–	–
CCN(CC)CC(O)CN1c2ccccc2Sc2ccccc21 (configuration not stated)	–	–	–	–	–
CCN1CCN(c2cc3c(cc2F)c(=O)c(S(=O)(=O)c2ccc(OC)cc2)cn3CC)CC1	·	–	–	·	·
O=C(CC1C(=O)NCCN1C(=O)Nc1ccccc1)Nc1ccc(F)cc1 (configuration not stated)	–	–	–	–	–
COc1cccc(-c2cn3c(n2)sc2cc(C(=O)NCCc4ccc(OC)c(OC)c4)ccc23)c1	·	–	–	·	·
CCOc1ccccc1N1C(=O)CC(Sc2ncccc2C(=O)O)C1=O (configuration not stated)	–	–	–	–	36
COc1cccc(C(=O)NCCNC(=O)c2ccco2)c1	–	–	–	–	–
CCc1ccc(NC(=O)C/C(C)=N/NC(=O)COc2ccccc2C)cc1	–	–	–	–	40
CC(C)(C)OC(=O)N1CCC(c2c(C(=O)N3CCCCC3)cnn2-c2ccccc2Cl)CC1	·	–	–	·	·
Cc1cccc(C)c1NC(=O)CN1C(=O)N(C)Cc2ccccc21	–	–	–	–	44.9
O=C(Nc1cc(=O)c2ccccc2o1)N1CCCCC1	–	–	–	–	–
Cc1ccc(-c2cc(NC(=O)C(C)Oc3ccc(C)c(C)c3)on2)cc1 (configuration not stated)	·	–	–	·	·
CCc1ccc(NC(=S)NC2CC3CCCC(C2)N3Cc2cccs2)cc1 (configuration not stated)	–	–	–	–	64
Cn1c(SCC(=O)N2CCCc3ccccc32)ncc(C(=O)Nc2ccccc2)c1=O	·	–	–	·	·
COc1ccc(Nc2ncnc3c2nc2n3CCCC2)cc1Cl	·	–	–	·	·
c1ccc(-c2ccccc2OCCCCN2CCCCC2)cc1	–	–	–	–	74.9
O=C(NC1CCCC1)c1cc(-c2ccccc2O)on1	–	–	–	–	48
O=C(Nc1cccc2c1CCCC2)c1cc([N+](=O)[O-])cc([N+](=O)[O-])c1	–	–	–	62	–
CCCOc1ccc(CNC(=O)Cn2cc3c(n2)-c2c(oc(C(=O)N4CCOCC4)c2C)CC3)cc1	·	·	–	·	·
CCCCOc1ccccc1N1CCN(CCCN2C(=O)C3CCCN3C2=O)CC1 (configuration not stated)	–	–	–	–	76
COc1ccc(CN2COc3ccc4c(-c5ccc(OC)cc5)cc(=O)oc4c3C2)cc1	·	·	–	·	·
O=C(NC1CCN(Cc2ccccc2)CC1)c1ccccc1OCc1ccccc1	–	–	–	–	86
CCOc1ccccc1/C=C/c1onc(C)c1S(=O)(=O)N1CCC(C(=O)N(CC)CC)CC1	–	–	–	–	56
Cc1ccc(C(=O)NC(C)C(c2cccs2)N2CCCC2)s1 (configuration not stated)	–	–	32.7	–	–
CCN(CCNc1ccc(Cl)cc1[N+](=O)[O-])C(=O)c1cc([N+](=O)[O-])c(N(C)C)cc1OC	–	–	–	–	34.4
SMILES	D2 ag-1	D2 ag-2	D2 PAM-1	D2 PAM-2	D2 antagonist
CC(C)c1ccc(-c2nc(N3CCCC3)nc3n[nH]c(N)c23)cc1	–	–	44	–	–
Cc1cc(C)c2nc(N(Cc3cccnc3)C(=O)c3ccc(S(=O)(=O)N(C)C)cc3)sc2c1	·	–	–	·	·
Cc1ccc(CNC(=O)c2ccc3c(O)c(S(=O)(=O)c4ccccc4)c(=O)[nH]c3c2)cc1	·	–	–	·	·
O=c1c2cc(N3CCOCC3)ccc2[nH]c(=S)n1CCCN1CCN(c2ccccc2F)CC1	·	70.5	–	·	83.6
CCCN(C(=O)c1cc(S(=O)(=O)N2CCc3ccccc32)cn1C)c1ccc(OCC)cc1	·	–	–	·	·
CCOc1ccc(C(=O)Nc2ccc3nc(SCC(=O)N4CCOCC4)sc3c2)cc1	·	–	–	·	·
CC(Nc1oc(-c2ccco2)nc1C#N)c1ccccc1 (configuration not stated)	–	–	–	–	–
CCC(C(=O)Nc1ccc(C(C)=O)cc1)n1c(C)c2cnn(-c3ccccc3)c(=O)c2c1C (configuration not stated)	·	–	–	·	·
CN(C)/C=C1\C=C2C(=O)c3ccccc3N2C1=O	–	96	–	–	–
CCCCc1ccc(NC(=S)NCCc2ccc(F)cc2)cc1	–	–	–	–	30.5
CN(C)c1ccc(-c2nnc(SCC3CCCO3)n2C)cc1 (configuration not stated)	–	–	–	–	32
COc1ccc(C(=O)NCC2OCCc3ccccc32)cc1 (configuration not stated)	–	–	–	–	–
Cc1ccccc1-c1nnc(SCC(=O)N2CCCc3ccccc32)o1	·	–	–	·	·
CCCCC(=O)Nc1nc2c(s1)COc1ccccc1-2	–	–	–	–	52
Cn1c(-c2nonc2NC(=O)c2ccc(C(C)(C)C)cc2)nc2ccccc21	·	–	–	·	44
Oc1ccc2ccccc2c1C1Nc2cccc3cccc(c23)N1	?	–	–	50	–
COC(=O)c1ccccc1OCCN1CCCCCC1	–	–	–	–	39
CCCc1cc(=O)oc2c3c(cc(OCC(=O)N[C@@H](CSC)C(=O)O)c12)OC(C)(C)CC3	–	–	–	–	–
COc1ccc(S(=O)(=O)NCC(=O)N(CC(=O)NCc2ccco2)C2CCCC2)cc1	–	–	–	–	46.7
COc1ccccc1CNC(=O)c1ccc(-c2nc(CS(=O)c3ccc(C)cc3)c(C)o2)cc1 (configuration not stated)	·	–	–	·	·
COc1ccc(-n2nc(C(=O)NCC(=O)NCCCN3CCCCCC3)c3ccccc3c2=O)cc1Cl	–	–	–	–	–
CCc1ccc(NC(=O)Cn2c(=O)n(CCC(=O)NCCc3ccc(OC)c(OC)c3)c(=O)c3ccccc32)cc1	·	–	–	·	·
COc1ccc(Cl)cc1NC(=O)C1CCN(C(=O)C2CC(=O)N(c3ccc(C)cc3)C2)CC1 (configuration not stated)	–	–	–	–	37
O=C(NC1CCN(Cc2ccccc2)CC1)c1ccccc1	–	–	–	–	74
CCOc1ccccc1C(=O)NC1CCN(Cc2ccccc2)CC1	–	–	–	–	89
SMILES	D2 ag-1	D2 ag-2	D2 PAM-1	D2 PAM-2	D2 antagonist
CCCn1c(C2CCCN2c2nc(C)cs2)nc2cc(Cl)c(Cl)cc21 (configuration not stated)	–	–	–	–	–
CCOC(=O)Cc1c(C)nc2c(-c3ccccc3)c(C)[nH]n2c1=O	–	–	34.0	–	–
COC(=O)COc1ccc2oc(-c3ccc(OC)cc3)cc(=O)c2c1	·	–	–	·	·
Cc1ccc(NC(=O)CSCc2c(C)noc2C)cc1C	–	–	–	–	–
CCOc1ccccc1C(=O)N(Cc1ccco1)Cc1ccccc1F	·	–	–	·	·
COc1cc(-c2noc(-c3ccc(NCc4cccnc4)c([N+](=O)[O-])c3)n2)cc(OC)c1OC	·	–	–	·	·
COc1cccc(C(=O)NC2CCN(CC(=O)NCc3ccccc3F)CC2)c1	–	–	–	–	–
CC(C)OCCCNC(=O)c1ccc(CN2CCc3ccccc3C2)cc1	–	–	–	–	44.1
CCOC(=O)c1ccc(NC(=O)CSc2nnc(C3CC3)n2C)cc1	–	–	–	–	–
